# MEKK2mut PB1 HTS = signal of MEK5 binding to mutant human MEKK2 PB1 domain; 0.35% of 290,000 active; AID 1530; bead flow cytometry, Alexa488-MEK5 binding to MEKK2 mutant; percent response, % at 10 µM; in the data active means percent response above about 24%, passing the limit was not always enough
# MEKK2wt PB1 HTS = raises or lowers MEK5 binding to wildtype human MEKK2 PB1 domain; 1.1% of 290,000 active; AID 1531; Q9Y2U5; bead flow cytometry, Alexa488-MEK5 binding to MEKK2 WT; actives lie on both sides; binding response (% of control), % at 10 µM; in the data active means binding response below about 67% or above about 130%
# MEKK3 PB1 HTS = MEKK3-MEK5 PB1 interaction, increase or decrease; binding response (% of control), % at 10 µM; bead-based flow cytometry, Alexa488-MEK5 binding to MEKK3; actives lie on both sides; 0 = blocked by unlabeled MEK5, 100 = vehicle; Q99759; AID 1529; 1.4% of 290,000 active;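 active means binding response more than 3 SD above or below the average of its plate-row segment, actives on both sides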;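 further: Alexa488 bead fluorescence after subtracting the streptavidin-only scavenger bead signal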
# GRK2 inh = inhibitors of human GRK2 displacing RNA aptamer | P25098 | bead flow cytometry, FAM-aptamer displacement from GRK2 | inhibition of aptamer binding, % at 10 µM | 0.59% of 330,000 active | AID 488847;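 active means inhibition of aptamer binding above 40%, roughly 3 SD of noise, on plates passing a quality check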;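 further: median bead fluorescence of bound FAM aptamer so fluorescent compounds give negative values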
# B2AR ag = human beta-2 adrenergic receptor agonism by FAP | Am2.2-beta2AR cells, FAP receptor internalization, flow cytometry | response, % (concentration not given with the values) | 0.43% of 340,000 active | AID 504454;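 active means response above a set limit, near 3 SD of response in nonfluorescent compounds, cut at about 42% in these data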
# Target sequence (P07550 whole entry, looked up): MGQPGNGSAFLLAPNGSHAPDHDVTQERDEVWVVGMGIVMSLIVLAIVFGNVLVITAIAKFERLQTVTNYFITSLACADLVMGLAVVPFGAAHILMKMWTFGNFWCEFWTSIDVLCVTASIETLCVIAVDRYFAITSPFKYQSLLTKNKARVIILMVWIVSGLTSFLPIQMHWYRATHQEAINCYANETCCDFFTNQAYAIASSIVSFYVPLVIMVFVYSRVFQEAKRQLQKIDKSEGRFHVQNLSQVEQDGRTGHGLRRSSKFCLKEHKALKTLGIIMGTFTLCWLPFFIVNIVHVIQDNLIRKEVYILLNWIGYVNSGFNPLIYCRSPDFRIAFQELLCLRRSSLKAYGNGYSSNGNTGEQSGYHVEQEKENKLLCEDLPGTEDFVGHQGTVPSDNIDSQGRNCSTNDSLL
# MEKK2wt confirm = raises or lowers MEK5 binding to wildtype human MEKK2, retest | binding response (% of control), % at 10 µM | bead flow cytometry, Alexa488-MEK5 binding to MEKK2 WT; actives lie on both sides | 2.4% of 5,900 active | shares compounds with MEKK3 PB1 HTS | AID 1892; in the data active means binding response below about 16% or above about 210%; inactive means in between
# MEKK2mut-MEK5 = signal of MEK5 binding to mutant human MEKK2, retest; shares compounds with MEKK3 PB1 HTS; bead flow cytometry, Alexa488-MEK5 binding to MEKK2 mutant; percent response, % at 10 µM; 2% of 5,900 active; in the data active means percent response mostly above about 71%, no sharp cut-off; inactive means mostly below about 38%;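 further: higher means compound restores mutant binding toward wildtype level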
# MEKK3 confirm = MEKK3-MEK5 PB1 inhibition, single concentration confirmation. binding response (% of control), % at 10 µM. AID 1894. bead flow cytometry, Alexa488-MEK5 binding to MEKK3; stronger effect = lower value. shares compounds with MEKK3 PB1 HTS. 1.8% of 5,900 active;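 active means binding response below 72% of control, or above a set upper limit, though filed actives all read lower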;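 further: 100% = DMSO only wells and 0% = binding blocked by excess unlabeled MEK5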
# * hit, by the source's call; . = no result given; [ ] = another dose, or the depositor's remark. Rows were chosen to be rich in hits. Some 2.9% of all compounds tested hit in one or more screens of this group.
SMILES,MEKK2mut PB1 HTS,MEKK2wt PB1 HTS,MEKK3 PB1 HTS,GRK2 inh,B2AR ag,MEKK2wt confirm,MEKK2mut-MEK5,MEKK3 confirm
CNC(=O)c1c(NC(=O)c2cccc(C)c2)sc2c1CCC2,0,105,101,0,16,.,.,.
COC(=O)c1ccc(N2Cc3ccccc3/C2=N\C(=O)Nc2ccccc2)cc1,0,104,137*,0,-4,101,6,105
CN(CC(=O)Nc1ccccc1Cl)C(=O)Cn1cc(C(F)(F)F)cc(Cl)c1=O,.,.,.,0,-4,.,.,.
COc1cc(NC(=O)c2cc(C)nc3ccccc23)cc(OC)c1,7,117,129*,1,0,96,-4,98
COc1cccc(C(=O)NCC(C)(C)SCc2ccc(F)cc2)c1,4,108,104,0,-8,.,.,.
COCCN(C(=O)c1cc(-c2ccco2)nc2ccccc12)c1c(N)n(Cc2ccccc2)c(=O)[nH]c1=O,.,.,.,19,-5,.,.,.
O=C(N/N=C/c1ccoc1)c1cccc(OC(F)(F)C(F)F)c1,.,.,.,0,-2,.,.,.
O=C(/C=C/c1ccc(N2CCC(c3ccccc3)=N2)cc1)c1ccccc1,281*,.,78,0,.,94,-50,78
CC(C)(C)c1ccc2c(c1)N(CC(=O)N1CCCC1)C(=O)CO2,1,99,101,0,0,.,.,.
COc1ccc(N2CCN(C(=O)c3cc4c(s3)-c3ccccc3S(=O)(=O)C4)CC2)cc1,-19,-10*[inhibitor],82,3,21,101,5,104
CN(C(=O)c1ccccc1C(=O)OCC(=O)Nc1ccccc1)c1ccccc1,.,.,.,0,-2,.,.,.
Cc1csc(-c2cnn(-c3ccccc3)c2NC(=O)c2ccccc2)n1,-21,1.0*[inhibitor],1.0*[inhibitor],0,6,103,2,105
COC(=O)C1=C(C)NC(=O)NC1c1ccc([N+](=O)[O-])o1 (configuration not stated),0,98,98,3,6,.,.,.
Cc1ccc(S(=O)(=O)NCCC(=O)NCCN2CCCCCC2)cc1,54*,227*,102,0,-4,138,7,80
COc1cc(-c2n[nH]c(=S)n2-c2cc(C(F)(F)F)ccc2Cl)cc(OC)c1OC,0,108,144*,1,-2,100,-3,103
CCc1ccc(C(=O)COC(=O)c2cccnc2Cl)cc1,-16,74,72*[inhibitor],0,2,100,-3,103
COc1ccccc1NCC(=O)N/N=C/C=C/c1ccccc1,3,96,70*[inhibitor],0,-3,99,-3,99
COCCn1c(SCC(=O)Nc2ccccc2)nc2c(oc3ccccc32)c1=O,-46,7.0*[inhibitor],4.0*[inhibitor],0,-5,107,-3,106
Cc1ccc(Nc2nc(CSc3nnc(-c4ccc(F)cc4)n3C)cs2)cc1,-8,3.0*[inhibitor],1.0*[inhibitor],0,-5,99,-1,100
CCN(C(=O)CCS(=O)(=O)c1ccc2c(c1)oc(=O)n2C)c1ccc(OC)cc1,-5,99,95,4,-12,.,.,.
O=C(Cc1ccc(Cl)cc1)NNC(=O)C(=O)NC1CCCCC1,.,.,.,0,4,.,.,.
CCCCc1ccc(NC(=O)CSc2nc(=O)n(CCN(C)C)c3c2CCC3)cc1,.,.,.,0,11,.,.,.
CCOc1cc(/C=N/NC(=O)c2ccc(N(C)S(=O)(=O)c3ccccc3)cc2)ccc1OC,0,95,104,0,5,.,.,.
CCCc1cc(=O)oc2cc(OCC(=O)NC3CCN(Cc4ccccc4)CC3)ccc12,8,114,106,0,-6,.,.,.
Cc1ccc(CNC(=O)CSc2nc3ccsc3c(=O)n2Cc2ccccn2)cc1,-6,100,103,4,-2,.,.,.
SMILES,MEKK2mut PB1 HTS,MEKK2wt PB1 HTS,MEKK3 PB1 HTS,GRK2 inh,B2AR ag,MEKK2wt confirm,MEKK2mut-MEK5,MEKK3 confirm
CN1CCN(c2ccc(NC(=O)c3ccc(-c4ccc(Br)cc4)o3)cc2)CC1,35,168*,99,0,17,173,38,104
O=C(O)CCCC(=O)N1N=C(c2ccccc2)CC1c1ccc2nccnc2c1 (configuration not stated),2,106,136*,0,-2,99,2,99
Cc1ccc(Cc2c(C)nc3nc(SCC(=O)NCc4ccco4)nn3c2C)cc1,6,129,122*,9,14,100,3,106
CCN(CC)c1nc2ccccc2c(N)c1-c1ccccc1,26*,123,114,0,2,106,0,99
C1CCCCCC(NCCN2CCNCC2)CCCCC1,22,158*,105,0,32,142,19,100
O=C(/C=C/c1ccc(O)c(O)c1)OC1C(O)CC(OC(=O)/C=C/c2ccc(O)c(O)c2)(C(=O)O)CC1O (configuration not stated),9,101,108,1,5,.,.,.
COc1cccc(N2C(=NC(=O)C3CCCO3)SC3CS(=O)(=O)CC32)c1 (configuration not stated),0,95,96,0,-1,.,.,.
CCOC(=O)N1CCN(S(=O)(=O)c2ccc(C(=O)Nc3sc4c(c3C(N)=O)CCN(CC)C4)cc2)CC1,-2,99,96,0,9,.,.,.
O=C(CNC(=O)c1cc(Cl)cc([N+](=O)[O-])c1)NC1CC1,.,.,.,0,3,.,.,.
Cc1csc(C(C)N(C)C(=O)c2ccc(OC3CCN(Cc4ccccn4)CC3)cc2)n1 (configuration not stated),3,107,99,0,-8,.,.,.
CCN(CC)c1ccc(/C=N/OCC(=O)Nc2cccc(C)c2)cc1,52,61*[inhibitor],104,0,18,95,-8,99
Cc1noc(C)c1C(=O)OCC(=O)/C=C1/N(C)c2ccccc2C1(C)C,.,.,.,.,9,.,.,.
CC(=O)Nc1nnc(C2=COCCO2)o1,-4,78,58*[inhibitor],6,0,101,-1,99
COc1ccc(C(=O)CC2(C(=O)O)CCCCC2)cc1,4,107,106,0,1,.,.,.
